Drawing on PubChem BioAssay AID492972 (The Scripps Research Institute Molecular Screening Center, 2010), this text covers inhibition for ten molecules.

The inhibition is the drop in the measured response relative to a control, in per cent.

Each structure is given as a SMILES string. Among all 340,000 compounds or so, about 930 (0.27%) were called active. Only a selection was taken, and actives are over-represented in it overall. Values without a mark were called inactive.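 How the source made its calls: active means inhibition above the screen-wide average of all tested compounds plus 3 SD (cut at about 25% in these data); inactive means the rest.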

The target of the assay is Platelet-activating factor acetylhydrolase IB subunit alpha1 (Homo sapiens) (UniProt Q15102). As to the kind of experiment: PAFAH1B3 enzyme inhibitors, primary screen, biochemical, fluorescence polarization, human (AID 492972).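 Further: 0% = enzyme with DMSO only and 100% = wells lacking PAFAH1B3 protein.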 As to conditions: recombinant PAFAH1B3, FP-rhodamine probe, at 3.39 µM, stronger effect = higher value.
Sequence of Platelet-activating factor acetylhydrolase IB subunit alpha1 (Homo sapiens) (Q15102 whole entry, looked up): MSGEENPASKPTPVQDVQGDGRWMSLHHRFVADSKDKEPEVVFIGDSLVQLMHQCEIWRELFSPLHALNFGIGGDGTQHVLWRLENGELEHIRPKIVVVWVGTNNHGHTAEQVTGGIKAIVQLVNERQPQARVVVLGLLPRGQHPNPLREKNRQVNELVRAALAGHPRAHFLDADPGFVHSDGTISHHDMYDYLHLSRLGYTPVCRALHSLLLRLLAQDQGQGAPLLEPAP
On to `COc1cc(Cn2c(N)c(C(=O)NCc3ccco3)c3nc4ccccc4nc32)cc(OC)c1OC`, for which the inhibition is 9.25%. For `COc1ccc(N2C(=O)/C(=C/c3ccco3)C(=O)NC2=S)cc1`, the inhibition is 16.7%. Consider `CCCCCn1c(=O)c(C(=O)NCc2ccccn2)c(O)c2ccccc21`, for which the inhibition was 4.97%.

For `COC(=O)N(c1ccc(OC)cc1)P1(=S)OCCC(C)O1` (stereo not given), the inhibition was -0.56%. Turning to `O=C1NC(=O)N(c2ccc(F)cc2)C(=O)/C1=C/c1ccc2c(c1)CCCN2Cc1ccccc1`, the inhibition is 4.39%. As for `O=C1NC(=O)N(c2ccccc2)C(=O)/C1=C/c1ccc([N+](=O)[O-])s1`, the inhibition is 25.6% (active). Take `CC/C(=N\NC(=O)c1ccccc1O)c1c(O)n(Cc2ccccc2)c(=O)[nH]c1=O`: the inhibition is 13.4%. As to `CCOC(=O)c1c(N)n(Cc2ccccc2)c2nc3ccccc3nc12`, the inhibition is 36.2% (active). As to `O=C(c1cc2nc(-c3ccccc3)cc(-c3ccccc3)n2n1)N1CCC2(CC1)OCCO2`, the inhibition was 1.81%. Take `COC(=O)C(O)(c1ccc(NC(=O)c2ccco2)c(OC)c1)C(F)(F)F` (stereo not given): the inhibition was -1.88%.
